Experimental data reported in PubChem BioAssay (EPA / NIEHS).
Activity calls are given as the source filed them. The calls were made as follows: active = hit-call score of the fitted dose curve at least 0.9, where 1 is the maximum; inactive = score below 0.9.

target: CCAAT/enhancer-binding protein beta (Homo sapiens) (UniProt P17676); assay: ATG_C_EBP_CIS: Attagene CIS-FACTORIAL HepG2 Assay for human CCAAT/Enhancer Binding Protein (C/EBP) beta (AID 2282927); details: HepG2 Attagene cis-factorial transcription factor reporter; actives raise or lower the signal
Sequence (P17676 whole entry, looked up): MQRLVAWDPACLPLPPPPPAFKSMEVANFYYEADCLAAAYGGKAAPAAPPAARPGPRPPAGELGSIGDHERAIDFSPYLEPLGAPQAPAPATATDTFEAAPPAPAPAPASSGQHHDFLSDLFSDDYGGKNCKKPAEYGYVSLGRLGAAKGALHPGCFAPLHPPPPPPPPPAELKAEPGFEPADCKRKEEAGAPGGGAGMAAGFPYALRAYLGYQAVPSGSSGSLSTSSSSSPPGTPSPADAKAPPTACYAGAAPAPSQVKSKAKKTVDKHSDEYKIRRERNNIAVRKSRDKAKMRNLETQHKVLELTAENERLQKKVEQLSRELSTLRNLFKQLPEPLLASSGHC
Protocol: ATG_CIS is a cell-based, multiplexed-readout assay that uses HepG2, a human liver cell line, with measurements taken at 24 hours after chemical dosing in a 24-well plate.ATG_C_EBP_CIS is one of 52 assay component(s) measured or calculated from the ATG_CIS assay. It is designed to make measurements of mRNA induction, a form of inducible reporter, as detected with fluorescence intensity signals by Reverse transcription polymerase chain reaction (RT-PCR) and Capillary electrophoresis technology.Data from the assay component ATG_C_EBP_CIS was analyzed into 1 assay endpoint. This assay endpoint, ATG_C_EBP_CIS, was analyzed with bidirectional fitting relative to DMSO as the negative control and baseline of activity. Using a type of inducible reporter, measures of mRNA for gain or loss-of-signal activity can be used to understand the reporter gene at the transcription factor-level as they relate to the gene CEBPB. Furthermore, this assay endpoint can be referred to as a primary readout, because this assay has produced multiple assay endpoints where this one serves a reporter gene function. To generalize the intended target to other relatable targets, this assay endpoint is annotated to the dna binding intended target family, where the subfamily is basic leucine zipper.
Human liver HepG2 cells are transiently transfected with multiple reporter transcription units (MRTUs) in 6-well plates using FuGene 6 reagent (Roche; 3 ml FuGene/1 mg DNA). The MRTU constructs are regulated by a cis-regulating element (promoter). […] A major difference between the CIS and TRANS system is that in CIS activities of endogenous TFs are measured, whereas the TRANS assay evaluates changes in activities of exogenous, chimeric NR-Gal4 proteins. […] At the end of 24 hour incubation, total RNA was isolated using TriZol reagent (Invitrogen). The isolated RNA is then reverse-transcribed using oligo(dT) primer and Mo-MLV reverse transcriptase (Invitrogen) with DNAse I (Ambion) treatment for 30 min. The one-tenth of the produced cDNA was amplified by PCR using Taq DNA polymerase (Invitrogen) and two reporter sequence-specific primers. The PCR products were fluorescently labeled by primer extension with 6-arboxyfluorescein (6-FAM) 5'-labeled reporter sequence-specific primer (2 min at 95 C, 20 s at 68 C and 10 min at 72 C) and these products were digested with 5U of HpaI (New England Biolabs) for 2h at 37 C. The fragments were purified using Qiaquick PCR columns (Qiagen), analyzed on an ABI 3130xL genetic analyzer (Applied Biosystems) with peak positions identified by using a set of X-rhodamine (ROX)-labeled MapMarker1000 molecular weight standards (BioVentures). The raw capillary electrophoresis data was processed using Attagraph software (Attagene).

outcome, inactive:
CCC(C)(C)C1CCCCC1OC(C)=O (stereo not given)
CCCCCCCCCCC=CC#N
CC(C)(C)C1CCCCC1=O (stereo not given)
O=C(c1ccccc1)c1ccc(O)c(O)c1O
C1=Cc2ccccc2C1
Cc1cc(C)c(C(=O)O)c(C)c1
O=P(O)(O)Oc1ccccc1
COCc1c(C(C)C)nc(C(C)C)c(/C=C/[C@@H](O)C[C@@H](O)CC(=O)O)c1-c1ccc(F)cc1
[Cl][In]([Cl])[Cl]
CCN(CCO)c1cccc(C)c1
Cc1cc(=O)n(-c2ccccc2)n1C
c1cc(N(CC2CO2)CC2CO2)ccc1OCC1CO1 (stereo not given)
COC(=O)/C=C\C(=O)O
CCN(CC)c1ccc(C(=O)c2ccccc2C(=O)O)c(O)c1
CC(=O)Oc1ccc(C)cc1
O=S(=O)(Oc1ccc(Cl)cc1Cl)c1ccccc1
CC(C)=CC1CC(C)CCO1 (stereo not given)
CCCCCCCC[N+](C)(CCCCCCCC)CCCCCCCC
CC(=O)Nc1nnc(S(N)(=O)=O)s1
O=C(O)Cc1c(Cl)ccc(Cl)c1Cl
CC[C@H]1OC(=O)[C@H](C)[C@@H](O[C@H]2C[C@@](C)(OC)[C@@H](O)[C@H](C)O2)[C@H](C)[C@@H](O[C@@H]2O[C@H](C)C[C@H](N(C)C)[C@H]2O)[C@](C)(O)C[C@@H](C)C(=NOCOCCOC)[C@H](C)[C@@H](O)[C@]1(C)O
COCCOCCOCCOCCOC
CCO[Si](CCCN=C=O)(OCC)OCC
CCc1c(C(=O)O)c(=O)cnn1-c1ccc(Cl)cc1
CC(=O)C=CC1C(C)=CCC(C)C1(C)C (stereo not given)
CC(CC=O)c1ccccc1 (stereo not given)
Cc1cnc(NC(=O)C2=C(O)c3ccccc3S(=O)(=O)N2C)s1
CO[Si](CCC1CCC2OC2C1)(OC)OC (stereo not given)
OC1CCCC1
C=CCCCCCCCCC(=O)OCCCC
CCC(C)OC(=O)c1ccc(O)cc1 (stereo not given)
CCCCOCCOC(=O)COc1nc(Cl)c(Cl)cc1Cl
CC(C)(C)c1n[nH]c(=O)n(N)c1=O
CC1(C)S[C@@H]2[C@H](NC(=O)COc3ccccc3)C(=O)N2[C@H]1C(=O)O
Cn1c([N+](=O)[O-])cnc1COC(N)=O
CCCCCCC(O)CO (stereo not given)
NC(=O)N=NC(N)=O
O=c1cc(-c2ccccc2)oc2ccccc12
CCCCCCCCCCCSCC(=O)O

AC50, active:
Nc1ncn([C@@H]2O[C@H](CO)[C@@H](O)[C@H]2O)c(=O)n1 15.4 µM
